AMA1-RON2 inh = disrupts binding of P. falciparum AMA1 to RON2 | AlphaScreen AMA1-biotinylated RON2 peptide binding | Potency, µM (top dose mostly 58.2 µM), inactives show at the highest dose activity change, negative = inhibition, actives largely listed as inhibitors | 360,000 tested, 0.2% active; active = well fitted inhibition curve with a large enough effect; inconclusive = small, poorly fitted or top-dose-only effect; inactive = no such curve, though single readings can be large or run the other way;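 note: potency is the fitted concentration of half-maximal effect; 0% = vehicle wells and -100% = peptide control; nearly all actives have a fitted effect of over 45% in size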
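AMA1 (3D7) with his tag at 25 nM final met compounds first, then biotinylated RON2 peptide at 25 nM; detection used donor plus acceptor beads, 10 µg/mL apiece, read by AlphaScreen after 30 min at room temperature.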
CHX counter = counter-screen hit for Shiga toxin inhibitors, cycloheximide | 300,000 tested, 12% active | cell reporter, cycloheximide protein synthesis inhibition counterscreen | AID 2314 | max response, %; in the data active = max response mostly above about 13%, no sharp cut-off; inactive = mostly below about 14%; note: read at 38.3 µM for the half of the compounds with a filed dose; 0% is about no effect
Shiga toxin inh = inhibitors of Shiga toxin in Vero cells; Vero cells, Shiga toxin protein synthesis inhibition reporter; 290,000 tested, 9.2% active; inhibition, % at 38.7 µM; in the data active = inhibition mostly above about 28%, no sharp cut-off; inactive = mostly below about 43%; note: 0% is about no effect
MARV entry inh = Marburg virus entry inhibition | Marburg virus pseudotyped entry inhibition, cell reporter | Potency, µM (doses to about 37.8 µM), inactives show at the highest dose activity change, negative = inhibition, most hits filed as inhibitors | AID 540276 | 300,000 tested, 1.8% active; calls by dose curve; tested in HEK293 cells; note: potency is the fitted concentration of half-maximal effect; % is set by controls: 0 for no effect and ±100 for the full control effect
Lassa entry inh = Lassa virus entry inhibition | Lassa virus pseudotype entry inhibition, cell reporter | Potency, µM (doses to about 37.9 µM), for the others: at the highest dose activity change, negative = inhibition, actives largely listed as inhibitors | 300,000 tested, 1.2% active | AID 540256; calls by dose curve; tested in HEK293 cells; note: potency is the fitted concentration of half-maximal effect; % is set by controls: 0 for no effect and ±100 for the full control effect; nearly all actives have a fitted effect of over 50% in size
Numbers without * were called inactive; ? = inconclusive; nt = no result shown; + = active, no number; [ ] = another dose, or the depositor's remark. This is one part of a sample in which hits are shown more often than they occur.

SMILES	AMA1-RON2 inh	CHX counter	Shiga toxin inh	MARV entry inh	Lassa entry inh
COc1ccc(CNC(=O)CS(=O)CC(=O)O)cc1OC (stereo not given)	14.1%	-2.2	-4.7	6.3%[46.1 µM]	5.0%[46.1 µM]
C[C@H](CO)N1C[C@H](C)[C@@H](CN(C)S(C)(=O)=O)Oc2ccc(NS(=O)(=O)c3cn(C)cn3)cc2C1=O	1.1%	nt	nt	nt	nt
CCOc1ccc(-c2cc(C(=O)N/N=C/c3cccnc3)c3ccccc3n2)cc1	0.9%	26.2*	62.5*	?	?
Cn1cccc1CC(=O)N/N=C/c1ccc(C(C)(C)C)cc1	-6.2%	22.3*	54.2*	?	-24.1%
Cc1cc(Cl)cc2c(N=Nc3ccccc3C(=O)O)c(O)[nH]c12	0.0%	7.4	13.0	nt	nt
O=C(O)CCc1ccc(-c2ccccc2)o1	8.5%	15.3*	5.9	-1.2%	1.7%
Cc1ccc(NC(=O)c2cc(-c3cc(Cl)ccc3O)n[nH]2)cc1C	59.0%	-5.3	-5.7	nt	nt
CC(=C/c1ccccc1)/C=N/NC(=O)c1ccccn1	96.2%	32.9*	23.2*	?	?
O=S(=O)(/N=C(/Nc1nc2ccccc2s1)c1ccccc1)c1ccc(F)cc1	-5.1%	nt	nt	?	13.6%
Cc1[nH]nc2c1C(c1ccccc1F)CC(=O)N2 (stereo not given)	-3.6%	13.3*	-11.2	17.2%	7.3%
CCN1CCN(c2ccc(S(=O)(=O)N3CCCCC3)cc2NC(=O)c2ccc([N+](=O)[O-])s2)CC1	-3.1%	nt	nt	?	?
COc1cccc(NC(=O)COc2coc(CN3CCc4ccccc4C3)cc2=O)c1	0.8%	nt	nt	-12.5%	16.3%
CC(C)CNC(=O)COC(=O)c1ccc(F)cc1Cl	-1.7%	28.4*	51.8*	9.9%[14.2 µM]	9.9%
Cc1ccc(S(=O)(=O)NCC(=O)NCC(=O)OCC(=O)N2CC(=O)Nc3ccccc32)cc1C	15.5%	-3.5	-5.0	13.3%	0.9%
COc1ccccc1OCC(=O)NC1CCSc2ccccc21 (stereo not given)	21.0%	nt	nt	nt	nt
Cc1ccc(N2CC(O)=C(c3ccccc3)C2=N)cc1	16.7%	17.7*	24.2	?	4.5%
C/C(=N\NC(=O)CSCc1ccccc1Cl)c1cc(O)ccc1O	46.4%	22.6*	40.0*	nt	nt
Cc1ccc(NC(=O)/C(C#N)=C/c2ccsc2)c(C)c1	-10.9%	43.4*	101.8*	10.1%	?
CCCS(=O)(=O)NC(=O)C1(C)CCN(C(=O)c2ccc3ccccc3c2)C1 (stereo not given)	-0.5%	nt	nt	nt	nt
CC(C)c1ccc(NC(=O)[C@H](Cc2c[nH]c3ccccc23)NC(=O)[C@@H]2Cc3ccccc3CN2)cc1	30.6%	24.2*	26.9	nt	nt
CC(C)c1onc(C(=O)NC(C)c2ccccc2)c1[N+](=O)[O-] (stereo not given)	-13.2%	9.2	-3.5	nt	nt
c1cncc(-c2nc(-c3ccc4c(c3)OCCO4)cs2)c1	0.1%	63.0*	128.3*	nt	nt
CCCc1nc2oc3c(NCCN(C)C)ncnc3c2c2c1CCCC2	-15.3%	-5.6	-14.5	?	16.4µM*
NC(=O)CC(NC(=O)c1ccc(Br)cc1)c1ccc(NC2CCCCC2)c([N+](=O)[O-])c1 (stereo not given)	-6.5%	-2.0	-1.2	nt	nt
COC(=O)c1ccc2nc(NC(=O)C(C)C)sc2c1	-2.1%	51.9*	97.9*	?	?
SMILES	AMA1-RON2 inh	CHX counter	Shiga toxin inh	MARV entry inh	Lassa entry inh
O=C(CSc1nccn1-c1ncc(C(F)(F)F)cc1Cl)c1ccc(Cl)cc1	69.3%	47.3*	+	3.1%	?
O=C(Cc1ccccc1)Nc1scc(-c2ccccc2)c1C(=O)N1CCOCC1	-8.4%	2.3	17.4	?	?
Cc1ccc2nc(SCC(=O)NCc3ccccc3)nc(=O)n2c1	17.6%	nt	nt	-1.8%[46.1 µM]	12.8%
C[C@H](NC(=O)OC(C)(C)C)c1nnc(SCc2c(F)cccc2Cl)o1	nt	nt	nt	1.2%[46.1 µM]	-33.5%[46.1 µM]
COc1cc(SC)ccc1C(=O)NCC1CCCCC1	-19.8%	27.8*	74.7*	1.0%[46.1 µM]	-18.9%
O=C(Nc1ccc(O)c(-c2nc3ccccc3s2)c1)c1cccs1	-4.0%	0.2	8.7	-4.2%	3.4%
CCOC(=O)C1=CCN(S(=O)(=O)c2ccccc2C)C1c1ccc(Cl)c(Cl)c1 (stereo not given)	38.3%	nt	nt	nt	nt
C[C@@H]1CN([C@@H](C)CO)C(=O)CCCn2nncc2CO[C@H]1CN(C)C(=O)Nc1ccc(F)cc1	23.6%	nt	nt	nt	nt
CCCCOc1ncnc2c1[nH]c1ccc(F)cc12	-4.1%	33.6*	50.0*	?	?
O=C(NC1CCCN(C2Cc3ccccc3C2)C1)c1ccc(F)cc1Cl (stereo not given)	7.3%	-2.9	-5.3	nt	nt
Oc1ccc(N=Nc2ccc3c(c2)OCCO3)c2cccnc12	2.4%	44.0*	135.1*	?	?
c1ccc2[nH]c(SCc3cscn3)nc2c1	0.0%	35.4*	65.0*	?	?
CCCCC(=O)c1c(O)c2ccccc2oc1=O	4.8%	11.0	-13.1	-0.4%	4.4%
NC(Cc1nc2ccccc2[nH]1)c1ccc(Cl)cc1 (stereo not given)	37.7%	45.1*	80.7*	?	?
CC(C)(C)c1ccc(-c2nnc3sc(-c4ccncc4)nn23)cc1	-20.4%	14.2*	34.2	-6.2%	?
CC(CN1CCCCC1)OC(=O)c1cccc(F)c1 (stereo not given)	1.3%	18.0*	28.2*	?	?
O=C(COc1ccc(F)cc1Cl)N(Cc1nnc(-c2ccccc2Cl)o1)C1CC1	18.6%	nt	nt	-3.9%	-2.2%
CC(=O)N(C)c1ccc(NC(=O)Cc2cccs2)cc1	-6.2%	17.6*	nt	9.0%	12.7%
CCCn1c(-c2ccccc2)nc2c(=O)n(C)c(=O)[nH]c21	3.5%	-4.2	-19.0	12.1%	-1.7%
O=C(c1ccccc1)c1cccc[n+]1[O-]	11.1%	-1.3	nt	0.2%	-28.1%
c1cncc(-c2nnc(-c3cccs3)o2)c1	-11.0%	20.0*	58.0	19.0%[46.1 µM]	25.6%
Cc1csc2nc(CCNS(=O)(=O)c3ccc(F)cc3)cn12	nt	nt	nt	nt	-26.2%[46.1 µM]
Cc1ccc(-c2nnc(N(C)C(=O)c3cccnc3)s2)cc1	15.1%	33.8*	77.3	-7.5%	-5.8%
Cc1nn(C)cc1CNC(=O)Nc1ccc(Br)cc1Cl	-7.1%	5.0	19.1	0.2%	10.3%
CCCN=C(C)C1=C(O)c2ccccc2C1=O	-6.5%	107.4*	83.9*	?	?
CCc1cc[n+](/C(C(=S)Nc2cccc(C)c2)=C(/[O-])c2ccc(C)c([N+](=O)[O-])c2)cc1	?	-0.9	4.8	-7.5%[46.1 µM]	?
CCCCc1nc2c(c3c1C[C@H](C)OC3)CN(S(=O)(=O)c1ccc(NC(C)=O)cc1)CC2	nt	nt	nt	24.6%[14.2 µM]	nt
Cc1c(C(=O)O)c(C(=O)O)c2n1CCS2	-12.2%	0.8	-9.9	8.2%[46.1 µM]	9.5%[46.1 µM]
COC(=O)c1[nH]c(C)c(/C(O)=C2\C(=O)C(=O)N(CCN3CCOCC3)[C@H]2c2cccnc2)c1C	nt	nt	nt	3.7%	nt
